Results from PubChem BioAssay (EPA / NIEHS).
Inconclusive results are not listed. Calls of active or inactive are those of the source. The calls were made as follows, unless noted: active = hit-call score of the fitted dose curve at least 0.9, where 1 is the maximum; inconclusive = response in the unintended direction; inactive = score below 0.9.

Columns and labels:
[1] = Tanguay_ZF_120hpf_PIG_legacy: (Legacy) Oregon State University Tanguay Lab 120 Hour Post-fertilization zebrafish Assay for Pigmentation Malformation (AID 2283650)
Summary of the method: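 Tropical 5D wild-type zebrafish embryos, dechorionated with pronase at 4 hpf, were exposed singly from 6 hpf to 120 hpf statically at 28C in sealed, dark plates with 0.64% DMSO; pigmentation scored present/absent by brightfield microscopy, fitted against DMSO.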

[2] = Tanguay_ZF_120hpf_CIRC_legacy: (Legacy) Oregon State University Tanguay Lab 120 Hour Post-fertilization zebrafish Assay for Circulatory Malformation (AID 2283651)
Summary of the method: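 Read-out: presence or absence of circulatory malformation at 120 hpf, scored by brightfield microscopy, fitted in the gain-of-signal direction against DMSO baseline. Wild-type 5D larvae were exposed from 6 hpf after enzymatic chorion removal.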

[3] = read-out: xenobiotic metabolism (CYP1A2), CYP1A2 (gene 1544); experiment: CLD_CYP1A2_6hr: CellzDirect (CLD) Gene Expression Assay for xenobiotic metabolism (CYP1A2) at 6 hours (AID 2283663);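 as to AC50: potency is for induction meaning a rise in mRNA above DMSO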
Summary of the method: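 Primary human hepatocytes from two donor preparations, dosed daily with multiple concentrations in 0.2% DMSO and harvested at 6 h. CYP1A2 mRNA induction measured by chemiluminescent qNPA, gain of signal fitted against DMSO; cytotoxicity flagged morphologically.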

[4] = read-out: xenobiotic metabolism (CYP2C9), CYP2C9 (gene 1559); experiment: CLD_CYP2C9_6hr: CellzDirect (CLD) Gene Expression Assay for xenobiotic metabolism (CYP2C9) at 6 hours (AID 2283664)
Summary of the method: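 Primary human hepatocytes dosed daily with test chemicals at multiple concentrations; harvested at 6 h. CYP2C9 mRNA induction measured by qNPA chemiluminescence. Gain of signal fitted against 0.2% DMSO vehicle; cytotoxicity annotated from phase-contrast morphology.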

[5] = read-out: alkyl and aryl transferase (GSTA2), GSTA2 (gene 2939); experiment: CLD_GSTA2_6hr: CellzDirect (CLD) Gene Expression Assay for alkyl and aryl transferase (GSTA2) at 6 hours (AID 2283666)
Summary of the method: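 Primary human hepatocytes from two donor preparations were dosed daily with fresh compound at multiple concentrations, 0.2% DMSO vehicle. GSTA2 mRNA was measured at 6 hours by qNPA chemiluminescence; induction fitted relative to DMSO, with cytotoxicity flagged morphologically.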

[6] = Tanguay_ZF_120hpf_TRUN_legacy: (Legacy) Oregon State University Tanguay Lab 120 Hour Post-fertilization zebrafish Assay for Truncated Body (AID 2283655)
Summary of the method: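 5D wild-type larvae; pronase dechorionation; static exposure 6→120 hpf, 28C; DMSO 0.64% final; 5uM trimethyltin chloride positive control. Readout: presence/absence of truncated body, analyzed relative to DMSO.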

[7] = Tanguay_ZF_120hpf_NC_legacy: (Legacy) Oregon State University Tanguay Lab 120 Hour Post-fertilization zebrafish Assay for Notochord and Tail Malformation (AID 2283656)
Summary of the method: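 Dechorionated Tropical 5D wild-type zebrafish embryos, one per well from 6 hpf, statically exposed to 120 hpf at 28C in 0.64% DMSO final. Notochord distortion scored present/absent by brightfield; dead embryos excluded.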

[8] = system: Thyroperoxidase (TPO), gene 54314; experiment: CCTE_Simmons_AUR_rTPO: CCTE's Amplex UltraRed Assay for Thyroperoxidase (TPO) Inhibition, Simmons Lab (AID 2283662);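 as to AC50: potency for loss of signal meaning inhibition of peroxidase activity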
Summary of the method: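 Cell-free peroxidase activity assay using rat thyroid gland microsomes with excess H2O2 (300 uM) and 25 uM Amplex UltraRed. Compounds tested from 5 nM to 87.5 uM; fluorescence measured after 30 min at 37C, analysed relative to DMSO baseline.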

[9] = CCTE_Simmons_CellTiterGLO_HEK293T: Viability Assessment in CCTE's Assays for Thyroperoxidase (TPO) Inhibition, Simmons Lab (AID 2283665);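 as to AC50: cells exposed to compound for 24 h before readout; actives reduce ATP signal below DMSO vehicle meaning cytotoxicity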
Summary of the method: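 HEK293T, 10 000 cells/well, DMEM + 1% FBS; 8-pt titration 5 nM–87.5 uM [final], 0.5% DMSO; 24 hr, 37C, 5% CO2; CellTiter-Glo luminescence; n=3 biological replicates.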

[10] = Tanguay_ZF_120hpf_TR_legacy: (Legacy) Oregon State University Tanguay Lab 120 Hour Post-fertilization zebrafish Assay for Touch Response (AID 2283667)
Summary of the method: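 Tropical 5D wild-type zebrafish embryos were exposed statically in sealed, foil-covered plates at 28C until 120 hpf, with 0.64% (vol/vol) final DMSO. Touch response was scored as present or absent; embryos that died were not scored.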

[11] = read-out: organic anion transporter (SLCO1B1), SLCO1B1 (gene 10599); experiment: CLD_SLCO1B1_6hr: CellzDirect (CLD) Gene Expression Assay for organic anion transporter (SLCO1B1) at 6 hours (AID 2283668);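 also: active means mRNA induction above DMSO baseline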
Summary of the method: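 Primary human hepatocytes dosed daily with test chemicals (multiple concentrations) in 0.2% DMSO vehicle; harvested at 6 h. SLCO1B1 mRNA quantified by qNPA chemiluminescence, fitted as gain-of-signal versus DMSO; cytotoxicity from phase-contrast morphology flagged alongside.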

[12] = read-out: solute carrier (SLC22A6), SLC22A6 (gene 9356); experiment: LTEA_HepaRG_SLC22A6: Life Technologies and Expression Analysis (LTEA) Assay for solute carrier (SLC22A6) using HepaRG (AID 2283653; active = hit-call score of the fitted dose curve at least 0.9, where 1 is the maximum; inactive = score below 0.9); conditions: mRNA level, 48 h; actives raise or lower the signal
Summary of the method: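 This endpoint tracks SLC22A6 mRNA induction or suppression in human HepaRG cultures after 48 h dosing, concentrations reaching 100 uM. Values derive from bidirectional fitting against DMSO controls.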

[13] = read-out: solute carrier (SLC10A1), SLC10A1 (gene 6554); experiment: LTEA_HepaRG_SLC10A1: Life Technologies and Expression Analysis (LTEA) Assay for solute carrier (SLC10A1) using HepaRG (AID 2283657; active = hit-call score of the fitted dose curve at least 0.9, where 1 is the maximum; inactive = score below 0.9); conditions: mRNA level, 48 h; actives raise or lower the signal
Summary of the method: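 Differentiated HepaRG cells were plated 48 h, then exposed in serum-free induction medium for 48 h to 8 concentrations (top 100 uM, half-log steps, 0.5% DMSO). SLC10A1 mRNA was quantified by qRT-PCR normalized to ACTB, GAPDH, POLR2A; bidirectional fit versus DMSO.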

[14] = read-out: matrix metalloproteinase-1 (MMP1), MMP1 (gene 4312); experiment: LTEA_HepaRG_MMP1: Life Technologies and Expression Analysis (LTEA) Assay for matrix metalloproteinase-1 (MMP1) using HepaRG (AID 2283658; active = hit-call score of the fitted dose curve at least 0.9, where 1 is the maximum; inactive = score below 0.9); conditions: mRNA level, 48 h; actives raise or lower the signal
Summary of the method: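 Bidirectional concentration-response fitting relative to 0.5% DMSO gives the endpoint, derived from MMP1 mRNA levels (qRT-PCR) in human HepaRG cells treated 48 h with chemicals up to 100 uM.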

[15] = read-out: sulfotransferase (SULT2A), SULT2A1 (gene 6822); experiment: CLD_SULT2A_6hr: CellzDirect (CLD) Gene Expression Assay for sulfotransferase (SULT2A) at 6 hours (AID 2283669);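 also: hits raise transcript level above the DMSO vehicle baseline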
Summary of the method: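 Primary human hepatocytes from two donor preparations were dosed daily with chemicals or 0.2% DMSO and harvested at 6 h. Transcript induction read by qNPA chemiluminescence, fitted for gain of signal relative to DMSO; morphology-based cytotoxicity annotated.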

[16] = read-out: xenobiotic metabolism (CYP1A1), CYP1A1 (gene 1543); experiment: CLD_CYP1A1_6hr: CellzDirect (CLD) Gene Expression Assay for xenobiotic metabolism (CYP1A1) at 6 hours (AID 2283661)
Summary of the method: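 Primary human hepatocytes from two donors, compound versus 0.2% DMSO vehicle. CYP1A1 mRNA measured 6 h after dosing by quantitative nuclease protection assay with chemiluminescent read-out; induction fitted relative to DMSO, cytotoxicity flagged by microscopy.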

[17] = read-out: ABC Transporter (ABCB1), ABCB1 (gene 5243); experiment: CLD_ABCB1_6hr: CellzDirect (CLD) Gene Expression Assay for ABC Transporter (ABCB1) at 6 hours (AID 2283659);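 also: hits raise ABCB1 transcript above the DMSO vehicle baseline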
Summary of the method: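 Primary human hepatocytes (two donor preparations) dosed daily for two days with chemicals at multiple concentrations, 0.2% DMSO vehicle; harvested 6 h post-dose. ABCB1 mRNA induction quantified by qNPA chemiluminescence; gain-of-signal fitted versus DMSO.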

[18] = Tanguay_ZF_120hpf_SWIM_legacy: (Legacy) Oregon State University Tanguay Lab 120 Hour Post-fertilization zebrafish Assay for Swim Bladder Malformation (AID 2283654);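 also: swim bladder malformation in each larva scored yes or no under brightfield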
Summary of the method: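 Dechorionated Tropical 5D wild-type embryos, placed singly from 6 hpf, were statically exposed at 28C to 120 hpf with 0.64% DMSO final; swim bladder malformation was scored present/absent by brightfield microscopy, gain of signal relative to DMSO controls.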

Measured: AC50

OCCOc1ccccc1
inactive: [1] | [2] | [3] | [4] | [5]

COc1nn(CSP(=S)(OC)OC)c(=O)s1
active: [8] 3.7 µM | [3] 2.89 µM
inactive: [1] | [6] | [7] | [9] | [10] | [11]

O=C1c2ccccc2C(=O)N1SC(Cl)(Cl)Cl
active: [8] 27.3 µM | [9] 9.19 µM
inactive: [1] | [12] | [6] | [7] | [13] | [14] | [10] | [11]

CC(C)(C)C(O)/C(=C\c1ccc(Cl)cc1Cl)n1cncn1 (centres undefined)
inactive: [1] | [2] | [6] | [3] | [5] | [10] | [15]

CCC(C)Nc1c([N+](=O)[O-])cc(C(C)(C)C)cc1[N+](=O)[O-] (centres undefined)
active: [13] 72.9 µM | [3] 5.44 µM
inactive: [1] | [12] | [6] | [14] | [10] | [15]

COC(=O)c1ccccc1S(=O)(=O)NC(=O)N(C)c1nc(C)nc(OC)n1
inactive: [4] | [5] | [11] | [15]
active: [3] 20 µM

CC(C)OC(=O)Nc1cccc(Cl)c1
inactive: [1] | [6] | [7] | [5] | [10] | [11]
active: [3] 3.11 µM

CC(C)N(C(=O)COc1nnc(C(F)(F)F)s1)c1ccc(F)cc1
inactive: [1] | [2] | [6] | [8] | [3] | [10] | [11] | [15]

[2H]C1([2H])[n+]2ccccc2-c2cccc[n+]2C1([2H])[2H]
inactive: [3] | [4] | [5] | [11]

COC(=O)c1ccccc1S(=O)(=O)NC(=O)Nc1nc(C)nc(OC)n1
inactive: [3] | [11]

COc1cc(OC)nc(NC(=O)NS(=O)(=O)c2cc(NC=O)ccc2C(=O)N(C)C)n1
inactive: [3] | [4] | [11] | [15]

O=C(O)C(F)(F)C(F)(F)C(F)(F)C(F)(F)C(F)(F)C(F)(F)C(F)(F)F
inactive: [1] | [2] | [6] | [7] | [10] | [11]

CNC(=O)Oc1cccc(N=CN(C)C)c1
inactive: [6] | [7] | [16] | [3] | [9] | [5] | [10] | [15]
active: [8] 19.8 µM

CCOc1nc(NC)nc(NC(=O)NS(=O)(=O)c2ccccc2C(=O)OC)n1
inactive: [17] | [3] | [5] | [11] | [15]

O=S1OCC2C(CO1)C1(Cl)C(Cl)=C(Cl)C2(Cl)C1(Cl)Cl (centres undefined)
inactive: [1] | [2] | [6] | [10] | [11] | [15]

C#CCN1C(=O)COc2cc(F)c(N3C(=O)C4=C(CCCC4)C3=O)cc21
inactive: [1] | [2] | [7] | [5] | [10] | [11]

C[C@H]1[C@H](c2ccc(Cl)cc2)SC(=O)N1C(=O)NC1CCCCC1
inactive: [1] | [18] | [6] | [7] | [3] | [4] | [5] | [10] | [15]
